# In PubChem BioAssay (Tox21):
# Inconclusive results are not listed. A call without a number means that no potency is given here. Unmarked numbers belong to inactive results. Activity calls are given as the source filed them. Calls follow the shape of the dose curve; as a rule, active = well fitted cell-killing curve with a large enough effect in the repeat runs; inconclusive = weak or mixed curves, or effect the other way; inactive = flat fitted curve, though single readings scatter.
# Experiment: cAMP Responsive Elements (CRE) small molecule antagonists, cell-based qHTS assay: qHTS cell viability counter screen (AID 2060913); also: nearly all actives have a fitted effect of over 40% in size
# Conditions: CRE-bla HEK293T viability, CellTiter-Glo luminescence, 5 h; series mostly up to 92.4 µM
# Method in brief: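 Cytotoxicity read in the same wells as the CRE-bla HEK293T antagonist assay: after 3 h compound with 0.25 uM NKH477 final and 2 h beta-lactamase substrate, CellTiter-Glo luminescence measured.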
Structure (SMILES),Potency,"viability change, negative = cytotoxic"
NC(=O)c1cc([N+](=O)[O-])cc([N+](=O)[O-])c1,inactive,–
Cc1ccc2c(C)cccc2c1,inactive,–
C[As+](C)(C)CC(=O)[O-],inactive,–
O.O.O.O=C([O-])[C@H]([O-])[C@@H]([O-])C(=O)[O-].O=C([O-])[C@H]([O-])[C@@H]([O-])C(=O)[O-].[K+].[K+].[Sb+3].[Sb+3],inactive,–
CN1CCc2cc(Cl)c(O)cc2[C@H]2c3ccccc3CC[C@@H]21,inactive,–
[N-]=[N+]=CC(=O)OC[C@H](N)C(=O)O,inactive,–
c1ccc(-c2cccc(-c3ccccc3)c2)cc1,inactive,–
COc1ccc(C=O)cc1OC,inactive,–
C[N+]1(CCF)[C@@H]2CC[C@H]1CC(OC(=O)C(O)(c1ccccc1)c1ccccc1)C2 (stereo not given in full),inactive,–
CCCCN(CCCCO)N=O,inactive,–
ClCc1cccnc1,inactive,–
COP(=S)(OC)Oc1ccc([N+](=O)[O-])c(C)c1,inactive,–
CCC1(c2ccccc2)C(=O)N(COC)C(=O)N(COC)C1=O,inactive,–
CC(C)OC(=O)Cc1ccccc1,inactive,–
CN(C)C(=O)Oc1cc(OC(=O)N(C)C)cc(C(O)CNC(C)(C)C)c1 (stereo not given),inactive,–
Oc1ccc(C2(c3ccc(O)cc3)CCCCC2)cc1,inactive,–
CNC(=O)CSP(=S)(OC)OC,inactive,–
FC(F)(F)c1ccc(Cl)cc1,inactive,–
CCN(CC)Cc1nccn1-c1ccc([N+](=O)[O-])cc1C(=O)c1ccccc1Cl,inactive,–
CC(=O)OCC1=C(C(=O)O)N2C(=O)[C@@H](N)[C@H]2SC1,–,-1.82% [at 18.9 µM]

Structure (SMILES),Potency,"viability change, negative = cytotoxic"
CC(C)C(C)(N)C#N (stereo not given),inactive,–
CC(=O)O,inactive,–
O=[N+]([O-])c1ccc(CCl)cc1,inactive,–
COCC(C)N(C(=O)CCl)c1c(C)csc1C (stereo not given),inactive,–
[P]#[In],inactive,–
C=C(C)C(=O)OCC1CO1 (stereo not given),inactive,–
Cc1ncc(C[n+]2csc(CCO)c2C)c(N)n1,inactive,–
CCCC1COC(Cn2cncn2)(c2ccc(Cl)cc2Cl)O1 (stereo not given),inactive,–
N#CC(Cl)Cl,inactive,–
C=CCC1([C@H](C)CCC)C(=O)NC(=O)NC1=O,inactive,–
CC(Cc1ccc(O)cc1)NCC(O)c1cc(O)cc(O)c1 (stereo not given),inactive,–
[Cl][Sn]([Cl])([Cl])[Cl],inactive,–
NC(=O)CI,inactive,–
c1ccc(N=Nc2ccccc2)cc1,inactive,–
CCOP(=S)(OCC)Oc1ccc(S(C)=O)cc1 (stereo not given),inactive,–
Cc1ccc([N+](=O)[O-])cc1C,inactive,–
CCNCC,inactive,–
CCOC(=O)Cc1ccccc1,inactive,–
O=c1[nH]c(=O)[nH]c(=O)[nH]1,inactive,–
CNC(=O)Oc1ccccc1C(C)C,inactive,–

# Experiment: cAMP Responsive Elements (CRE) small molecule agonists, cell-based qHTS assay: qHTS cell viability counter screen (AID 2060914);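 also: viability read after 3 h of compound exposure; nearly all actives have a fitted effect of over 50% in size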
# Conditions: CRE-bla HEK293T viability, CellTiter-Glo luminescence, 5 h; series mostly up to 92.4 µM
# Method in brief: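 CRE-bla HEK293T cells in 10% dialyzed FBS medium were exposed to compounds for 3 h at 37C after 18 h plating. CellTiter-Glo was then added in the same wells, and luminescence was read after 30 min at room temperature.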
Structure (SMILES),Potency,"activity change, negative = cytotoxicity"
NC(=O)c1cc([N+](=O)[O-])cc([N+](=O)[O-])c1,inactive,–
Cc1ccc2c(C)cccc2c1,inactive,–
C[As+](C)(C)CC(=O)[O-],inactive,–
O.O.O.O=C([O-])[C@H]([O-])[C@@H]([O-])C(=O)[O-].O=C([O-])[C@H]([O-])[C@@H]([O-])C(=O)[O-].[K+].[K+].[Sb+3].[Sb+3],inactive,–
CN1CCc2cc(Cl)c(O)cc2[C@H]2c3ccccc3CC[C@@H]21,inactive,–
[N-]=[N+]=CC(=O)OC[C@H](N)C(=O)O,inactive,–
c1ccc(-c2cccc(-c3ccccc3)c2)cc1,inactive,–
COc1ccc(C=O)cc1OC,inactive,–
C[N+]1(CCF)[C@@H]2CC[C@H]1CC(OC(=O)C(O)(c1ccccc1)c1ccccc1)C2 (stereo not given in full),inactive,–
CCCCN(CCCCO)N=O,inactive,–
ClCc1cccnc1,inactive,–
COP(=S)(OC)Oc1ccc([N+](=O)[O-])c(C)c1,inactive,–
CCC1(c2ccccc2)C(=O)N(COC)C(=O)N(COC)C1=O,inactive,–
CC(C)OC(=O)Cc1ccccc1,inactive,–
CN(C)C(=O)Oc1cc(OC(=O)N(C)C)cc(C(O)CNC(C)(C)C)c1 (stereo not given),inactive,–
Oc1ccc(C2(c3ccc(O)cc3)CCCCC2)cc1,inactive,–
CNC(=O)CSP(=S)(OC)OC,inactive,–
FC(F)(F)c1ccc(Cl)cc1,inactive,–
CCN(CC)Cc1nccn1-c1ccc([N+](=O)[O-])cc1C(=O)c1ccccc1Cl,inactive,–
CC(=O)OCC1=C(C(=O)O)N2C(=O)[C@@H](N)[C@H]2SC1,–,1.16% [at 18.9 µM]

Structure (SMILES),Potency,"activity change, negative = cytotoxicity"
CC(C)C(C)(N)C#N (stereo not given),inactive,–
CC(=O)O,inactive,–
O=[N+]([O-])c1ccc(CCl)cc1,inactive,–
COCC(C)N(C(=O)CCl)c1c(C)csc1C (stereo not given),inactive,–
[P]#[In],inactive,–
C=C(C)C(=O)OCC1CO1 (stereo not given),inactive,–
Cc1ncc(C[n+]2csc(CCO)c2C)c(N)n1,inactive,–
CCCC1COC(Cn2cncn2)(c2ccc(Cl)cc2Cl)O1 (stereo not given),inactive,–
N#CC(Cl)Cl,inactive,–
C=CCC1([C@H](C)CCC)C(=O)NC(=O)NC1=O,inactive,–
CC(Cc1ccc(O)cc1)NCC(O)c1cc(O)cc(O)c1 (stereo not given),inactive,–
[Cl][Sn]([Cl])([Cl])[Cl],inactive,–
NC(=O)CI,inactive,–
c1ccc(N=Nc2ccccc2)cc1,inactive,–
CCOP(=S)(OCC)Oc1ccc(S(C)=O)cc1 (stereo not given),inactive,–
Cc1ccc([N+](=O)[O-])cc1C,inactive,–
CCNCC,inactive,–
CCOC(=O)Cc1ccccc1,inactive,–
O=c1[nH]c(=O)[nH]c(=O)[nH]1,inactive,–
CNC(=O)Oc1ccccc1C(C)C,inactive,–
